These results are taken from PubChem BioAssay (NCI).

The panel holds about 83,000 compounds, 20% with a hit somewhere; the sample as a whole holds those more often.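 Growth was measured after 48 h exposure to one concentration of compound in 96-well plates. Values under 10 count as active.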 Calls of active or inactive are those of the source.

In the first assay the test system is OVCAR-5 ovarian. Description: NCI-60 one-dose screen, 48 h (100 = growth as untreated, 0 = no growth, -100 = all killed). As to conditions: 10 µM unless noted.
On to `ClCCN(CCCl)C(c1ccccc1)c1ccc(Cl)cc1` (stereo not given), for which the growth is 118% (inactive).

As to `CCCCn1cc(C(=O)/C(C#N)=C/c2cc3ccccc3nc2Cl)c2cc(OC)ccc21`, the growth was 102% (inactive).

`CCCCNCCc1ccccn1`: the growth was 101% (inactive).

`CC(=O)C1C(=O)N(C)C(=O)N(C)C1=O`: the growth was 99.7% (inactive).

Consider `CC1(C)N=C(N)N=C(N)N1c1cccc(C(=O)Nc2cccc(S(=O)(=O)F)c2)c1`, for which the growth is 89.4% (inactive).

With `C[C@]12CC[C@@H]3C4=C(CC[C@H]3[C@@H]1CC[C@@H]2O)CC(=O)CC4`, the growth was -62.7% (active).

`Oc1ccccc1OB(Oc1ccccc1O)N(CCCl)CCCl`: the growth was 102% (inactive).

`NC(Cc1ccc2c(c1)OCO2)c1ccc2c(c1)OCO2` (stereo not given): the growth is 109% (inactive).

`COc1ccc(-c2ccc(OC)c(OC)c2OC)cc1`: the growth was 58% (inactive).

For `CC[C@@]1(C2O[C@@H](C3O[C@@](O)(CC)[C@H](C)C[C@@H]3C)C[C@@H]2C)CC[C@H]([C@]2(C)CCC3(C[C@H](O)[C@@H](C)[C@@H]([C@H](C)[C@@H](OC)[C@H](C)C(=O)O)O3)O2)O1` (stereo not given in full), the growth was 43.9% (inactive).

Consider `CC1(C)N=C(N)N=C(N)N1c1ccc(CCCCc2ccc(S(=O)(=O)F)cc2)c(Cl)c1`, for which the growth was 40.3% (inactive).

As for `COc1ccc(C2=NN(c3ccccc3)C(c3sc(N(CCCl)CCCl)nc3Cl)C2)cc1` (stereo not given), the growth is 90.1% (inactive).

For `N#CC1c2ccccc2C=CN1C(=O)c1ccc(N(CCCl)CCCl)cc1` (stereo not given), the growth is 98.6% (inactive).

Take `CSc1ccccc1NP1(=O)OCC(C)([N+](=O)[O-])CO1` (stereo not given): the growth is 93.7% (inactive).

In the case of `Cc1ccc(N)cc1[As]=[As]c1cc(N)ccc1C` (stereo not given), the growth was -90.6% (active).

`C/C(=N/OC(=O)N(C)C)c1cc(Cl)ccc1Cl`: the growth was 104% (inactive).

For `CCC(C)[C@H]1O[C@]2(C=C[C@@H]1C)C[C@@H]1C[C@@H](C/C=C(\C)[C@@H](OC3C[C@H](OC)C(O[C@H]4C[C@H](OC)[C@@H](O)[C@H](C)O4)[C@H](C)O3)[C@@H](C)/C=C/C=C3\CO[C@@H]4[C@H](O)C(C)=C[C@@H](C(=O)O1)[C@]34O)O2` (stereo not given in full), the growth was -31.8% (active).

For `CC1(C)N=C(N)N=C(N)N1c1ccc(CCCCc2ccc(S(=O)(=O)F)cc2)cc1`, the growth was 41.2% (inactive).

For `Cc1ccc(C(=O)C2CN(C)CCC2(O)c2ccc(C)cc2)cc1` (stereo not given), the growth is 122% (inactive).

For the compound `O=S(=O)(O)c1ccc(-c2ccc([As](=O)(O)O)cc2)cc1`, the growth was 106% (inactive).

For `O=C1NC(=O)C(CN2C(=O)C3(c4ccccc42)[C@H](Cl)C(=O)N3c2ccccc2)C(=O)N1` (stereo not given in full), the growth was 84.6% (inactive).

For `O=[N+]([O-])c1cc([N+](=O)[O-])c(Cl)c(Cl)c1Cl`, the growth is 65.6% (inactive).

In the case of `C=CCC1(CC)C(=O)NC(=S)NC1=O`, the growth was 101% (inactive).

In the case of `C/C(=N/OC(=O)N(C)C)c1ccc(Cl)cc1Cl`, the growth was 106% (inactive).

Take `CCC[CH2][Sn]([CH2]CCC)([CH2]CCC)[O]C(=O)CC`: the growth was -91.2% (active).

For the compound `O=C(NCc1ccc([N+](=O)[O-])cc1)Nc1ccc(S(=O)(=O)F)cc1`, the growth was 83.9% (inactive).

For `n1nc(-c2nonc2-c2nn[nH]n2)n[nH]1`, the growth is 108% (inactive).

On to `CNC(=O)Oc1ccccc1-c1ccccc1`, for which the growth is 111% (inactive).

With `CC1(C)N=C(N)N=C(N)N1c1ccc(OCCCCOc2ccc(S(=O)(=O)F)cc2)c(Cl)c1`, the growth was 30.7% (inactive).

With `CCCCOC(=O)c1ccccc1C(=O)O.CCCCOC(=O)c1ccccc1C(=O)O.[Cu+2]`, the growth was 126% (inactive).

Take `O=[N+]([O-])c1ccc2cnn(CSP(=S)(c3ccccc3)c3ccccc3)c2c1`: the growth is 96.7% (inactive).

With `NC(=O)C(Cl)Cl`, the growth is 101% (inactive).

As to `CCN(CC)c1ccc(C=C2C(=O)NC(=S)NC2=O)cc1`, the growth is 95.1% (inactive).

For the compound `Clc1ccc(SSC(Cl)(Cl)Cl)cc1`, the growth was 105% (inactive).

Consider `[O]=[Sn]([CH]1CCCCC1)[CH]1CCCCC1`, for which the growth was -97.1% (active).

Regarding `ClCCN(CCCl)c1nc(Cl)c(C2CC(c3ccccc3)=NN2c2ccccc2)s1` (stereo not given), the growth is 99.5% (inactive).

Regarding `CC(=O)C1CCC2C3CC=C4CC(OC(=O)Cc5ccc(N(CCCl)CCCl)cc5)CCC4(C)C3CCC12C` (stereo not given), the growth is 107% (inactive).

`Cc1ccccc1O`: the growth was 121% (inactive).

`O=[N+]([O-])c1ccccc1N1CCNCC1`: the growth is 94% (inactive).

In the case of `CC(=O)Nc1ccc(C=C2C(=O)NC(=O)NC2=O)cc1`, the growth is 107% (inactive).

For the next assay, the system named is OVCAR-4 ovarian. The description is as above. The conditions noted are these: 10 µM unless noted.
Take `ClCCN(CCCl)C(c1ccccc1)c1ccc(Cl)cc1` (stereo not given): the growth was 96.9% (inactive).

On to `CCCCn1cc(C(=O)/C(C#N)=C/c2cc3ccccc3nc2Cl)c2cc(OC)ccc21`, for which the growth was 95.5% (inactive).

On to `CCCCNCCc1ccccn1`, for which the growth is 106% (inactive).

As to `CC(=O)C1C(=O)N(C)C(=O)N(C)C1=O`, the growth was 105% (inactive).

Consider `CC1(C)N=C(N)N=C(N)N1c1cccc(C(=O)Nc2cccc(S(=O)(=O)F)c2)c1`, for which the growth is 100% (inactive).

In the case of `C[C@]12CC[C@@H]3C4=C(CC[C@H]3[C@@H]1CC[C@@H]2O)CC(=O)CC4`, the growth was 111% (inactive).

For `Oc1ccccc1OB(Oc1ccccc1O)N(CCCl)CCCl`, the growth was 96.8% (inactive).

In the case of `NC(Cc1ccc2c(c1)OCO2)c1ccc2c(c1)OCO2` (stereo not given), the growth was 101% (inactive).

As to `COc1ccc(-c2ccc(OC)c(OC)c2OC)cc1`, the growth was 70.6% (inactive).

Take `CC[C@@]1(C2O[C@@H](C3O[C@@](O)(CC)[C@H](C)C[C@@H]3C)C[C@@H]2C)CC[C@H]([C@]2(C)CCC3(C[C@H](O)[C@@H](C)[C@@H]([C@H](C)[C@@H](OC)[C@H](C)C(=O)O)O3)O2)O1` (stereo not given in full): the growth is 29.7% (inactive).

Consider `CC1(C)N=C(N)N=C(N)N1c1ccc(CCCCc2ccc(S(=O)(=O)F)cc2)c(Cl)c1`, for which the growth was 80.4% (inactive).

Turning to `COc1ccc(C2=NN(c3ccccc3)C(c3sc(N(CCCl)CCCl)nc3Cl)C2)cc1` (stereo not given), the growth was 91.9% (inactive).

For `N#CC1c2ccccc2C=CN1C(=O)c1ccc(N(CCCl)CCCl)cc1` (stereo not given), the growth is 96.7% (inactive).

For the compound `CSc1ccccc1NP1(=O)OCC(C)([N+](=O)[O-])CO1` (stereo not given), the growth is 105% (inactive).

For the compound `Cc1ccc(N)cc1[As]=[As]c1cc(N)ccc1C` (stereo not given), the growth was -83.1% (active).

Consider `C/C(=N/OC(=O)N(C)C)c1cc(Cl)ccc1Cl`, for which the growth is 107% (inactive).

`CCC(C)[C@H]1O[C@]2(C=C[C@@H]1C)C[C@@H]1C[C@@H](C/C=C(\C)[C@@H](OC3C[C@H](OC)C(O[C@H]4C[C@H](OC)[C@@H](O)[C@H](C)O4)[C@H](C)O3)[C@@H](C)/C=C/C=C3\CO[C@@H]4[C@H](O)C(C)=C[C@@H](C(=O)O1)[C@]34O)O2` (stereo not given in full): the growth is 16.4% (inactive).

Turning to `CC1(C)N=C(N)N=C(N)N1c1ccc(CCCCc2ccc(S(=O)(=O)F)cc2)cc1`, the growth is 86.1% (inactive).

Regarding `Cc1ccc(C(=O)C2CN(C)CCC2(O)c2ccc(C)cc2)cc1` (stereo not given), the growth is 106% (inactive).

As to `O=S(=O)(O)c1ccc(-c2ccc([As](=O)(O)O)cc2)cc1`, the growth was 99.4% (inactive).

Regarding `O=C1NC(=O)C(CN2C(=O)C3(c4ccccc42)[C@H](Cl)C(=O)N3c2ccccc2)C(=O)N1` (stereo not given in full), the growth was 97.6% (inactive).

As for `O=[N+]([O-])c1cc([N+](=O)[O-])c(Cl)c(Cl)c1Cl`, the growth was -31.4% (active).

As for `C=CCC1(CC)C(=O)NC(=S)NC1=O`, the growth is 110% (inactive).

For `C/C(=N/OC(=O)N(C)C)c1ccc(Cl)cc1Cl`, the growth is 113% (inactive).

As for `CCC[CH2][Sn]([CH2]CCC)([CH2]CCC)[O]C(=O)CC`, the growth was -99.4% (active).

As to `O=C(NCc1ccc([N+](=O)[O-])cc1)Nc1ccc(S(=O)(=O)F)cc1`, the growth was 83.4% (inactive).

As for `n1nc(-c2nonc2-c2nn[nH]n2)n[nH]1`, the growth was 102% (inactive).

As to `CNC(=O)Oc1ccccc1-c1ccccc1`, the growth is 110% (inactive).

Take `CC1(C)N=C(N)N=C(N)N1c1ccc(OCCCCOc2ccc(S(=O)(=O)F)cc2)c(Cl)c1`: the growth is 57% (inactive).

In the case of `CCCCOC(=O)c1ccccc1C(=O)O.CCCCOC(=O)c1ccccc1C(=O)O.[Cu+2]`, the growth is 101% (inactive).

Take `O=[N+]([O-])c1ccc2cnn(CSP(=S)(c3ccccc3)c3ccccc3)c2c1`: the growth is 73.1% (inactive).

For the compound `NC(=O)C(Cl)Cl`, the growth was 105% (inactive).

With `CCN(CC)c1ccc(C=C2C(=O)NC(=S)NC2=O)cc1`, the growth was 90.9% (inactive).

As to `Clc1ccc(SSC(Cl)(Cl)Cl)cc1`, the growth was 108% (inactive).

Consider `[O]=[Sn]([CH]1CCCCC1)[CH]1CCCCC1`, for which the growth is -98.7% (active).

Take `ClCCN(CCCl)c1nc(Cl)c(C2CC(c3ccccc3)=NN2c2ccccc2)s1` (stereo not given): the growth was 87.1% (inactive).

For `CC(=O)C1CCC2C3CC=C4CC(OC(=O)Cc5ccc(N(CCCl)CCCl)cc5)CCC4(C)C3CCC12C` (stereo not given), the growth is 99.4% (inactive).

Turning to `Cc1ccccc1O`, the growth is 101% (inactive).

On to `O=[N+]([O-])c1ccccc1N1CCNCC1`, for which the growth is 99.4% (inactive).

Consider `CC(=O)Nc1ccc(C=C2C(=O)NC(=O)NC2=O)cc1`, for which the growth was 107% (inactive).
